Screening data (PubChem BioAssay)
Glyco luc inh – increase of ERlucT glycosylation luciferase signal, primary screen, N-linked glycosylation inhibitor project, D54 ERlucT cells, luminescence, set 2. 360,000 tested, 0.23% active. D54 ERlucT glycosylation luciferase reporter, 24 h; percent of 100 nM tunicamycin response. AID 588692, 2011. reporter increase, % at 12.5 µM;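 active = mean luciferase reporter signal, scaled so untreated is 0 and the glycosylation-blocking control 100, at or above a set limit in every replicate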;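 note: luciferase carries N-glycosylation sites so blocking glycosylation raises the light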
PvdQ acylase – P. aeruginosa PvdQ acylase inhibitors, primary screen, biochemical, fluorescence, plate reader and imaging, single point. PvdQ acylase [Pseudomonas aeruginosa LESB58]. AID 488965, 2010. 340,000 tested, 0.063% active. purified PvdQ acylase. inhibition, % at 10 µM; in the data active = inhibition above about 30%, passing the limit was not always enough
ERp5 block – inhibitors of ERp5-driven insulin aggregation, primary screen, biochemical, turbidity, absorbance 650 nm, single point; Protein disulfide-isomerase A6 (Homo sapiens), Q15084; 90 min; inhibition, % at 9.99 µM; 350,000 tested, 0.05% active; AID 651711, 2012;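 active = mean replicate inhibition above about 25%, with every replicate also reaching it, limit read from the data, passing the limit was not always enough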
Target sequence (Q15084 whole entry, looked up): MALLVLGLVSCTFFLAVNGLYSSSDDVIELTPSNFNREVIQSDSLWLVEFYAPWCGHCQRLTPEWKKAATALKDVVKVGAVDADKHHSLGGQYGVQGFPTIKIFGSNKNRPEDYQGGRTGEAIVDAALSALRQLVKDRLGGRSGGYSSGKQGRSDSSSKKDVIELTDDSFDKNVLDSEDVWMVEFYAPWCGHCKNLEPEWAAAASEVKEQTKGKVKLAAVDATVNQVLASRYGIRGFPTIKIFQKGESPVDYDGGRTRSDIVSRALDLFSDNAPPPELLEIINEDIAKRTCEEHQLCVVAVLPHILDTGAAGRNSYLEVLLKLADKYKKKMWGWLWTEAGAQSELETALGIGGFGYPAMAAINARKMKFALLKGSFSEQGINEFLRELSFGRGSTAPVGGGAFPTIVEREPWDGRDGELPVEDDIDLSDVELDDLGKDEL
PDI inh – inhibitors of human PDI, primary screen, biochemical, turbidity, single point, plate reader | PDI insulin aggregation turbidity, A650, 90 min | 350,000 tested, 0.052% active | inhibition, % at 10 µM;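 active = mean inhibition across replicates of 30% or more, whatever share of single replicates reach that level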
Vif inh – HIV Vif self-association inhibitors, primary screen, imaging, HEK293T, single point. HEK293T cells, Vif self-association by quenched fluorescence, 24 h. inhibition, % at 7.49 µM. 340,000 tested, 0.35% active; in the data active = inhibition above about 50%, passing the limit was not always enough
Hits are given with their value; – = inactive; · = no result shown; ! = not confirmed by another sample. Only some compounds are listed: those with a hit (about 0.56% of all), similar ones and a draw of the others.

SMILES	Glyco luc inh	PvdQ acylase	ERp5 block	PDI inh	Vif inh
O=C(/C=C/c1cccc([N+](=O)[O-])c1)c1ccc2c(c1)OCCO2	31	–	–	–	–
CCCCN1C(=O)/C(=C/C=C2\SCCN2C)SC1=S	–	–	–	–	–
CCOc1ccc(-c2nnc3n2N=C(c2ccc(OC)cc2)CS3)cc1	–	–	·	–	50
COc1ccc(/C=C/C(=O)c2ccc(Cl)s2)cc1O	28.0	–	·	–	–
Cc1cc(NC(=O)c2ccccc2Cl)no1	–	–	·	–	–
CCOc1ccc(NC(C)=O)cc1	–	–	–	–	–
O=C(C[C@H]1C[C@@H]2c3cc(NC(=O)CC4CC4)ccc3O[C@@H]2[C@@H](CO)O1)NCc1ccc(-c2ccccc2)cc1	·	·	62.6	·	·
Cc1cc(NC(=O)c2cc(Cl)ccc2Cl)no1	–	74.6	·	–	–
C[C@H](CO)N1C[C@H](C)[C@H](CN(C)Cc2cccc(F)c2)Oc2ncc(Br)cc2C1=O	–	·	82.4!	–	–
COc1cc(/C=C/C(=O)O)ccc1O	–	–	–	·	–
CCC(=O)Nc1sc2c(c1C#N)CC(C)(C)NC2(C)C	–	–	·	–	–
Cc1cc(NC(=O)c2ccc([N+](=O)[O-])cc2Cl)no1	–	40.3	–	–	–
C[C@H](CO)N1C[C@H](C)[C@H](CN(C)Cc2ccc(Oc3ccccc3)cc2)Oc2c(NC(=O)Nc3ccc4c(c3)OCO4)cccc2C1=O	·	·	–	·	·
COc1ccc(CCNc2nnc(Sc3nnnn3-c3ccccc3)s2)cc1OC	–	–	·	–	139.2
O=S(=O)(c1ccc(Cl)cc1)N1c2ccccc2Oc2nc3ccccc3nc21	–	–	·	–	·
C[C@@H]1CN([C@@H](C)CO)C(=O)c2cc(-c3cccc(C#N)c3)cnc2O[C@H]1CN(C)Cc1cncnc1	·	·	83.8	·	·
Cc1cc(NC(=O)c2ccc(F)cc2)no1	–	–	–	–	–
COc1ccc(/C=C/C(=O)c2ccc3c(c2)OCCO3)cc1[N+](=O)[O-]	–	–	·	–	–
COc1ccc(C(=O)CC(SCC(NC(C)=O)C(=O)O)c2ccc(Cl)cc2)cc1OC (stereo not drawn)	33.2	–	–	–	–
O=C(C[C@@H]1C[C@@H]2c3cc(NC(=O)CC4CC4)ccc3O[C@@H]2[C@H](CO)O1)NCc1ccc(-c2ccccc2)cc1	·	·	–	·	·
O=C(COC(=O)/C=C/c1cccc(Br)c1)NC1CCCCCC1	–	42	–	–	–
S=C(NCc1ccc2c(c1)OCO2)Nc1ccc2nsnc2c1	–	41	–	–	–
O=C(Nc1cccc(NC(=O)c2cc([N+](=O)[O-])ccc2Cl)n1)c1cc([N+](=O)[O-])ccc1Cl	–	–	·	–	58.3
C[C@@H]1CN([C@H](C)CO)C(=O)c2cccc(NC(=O)Nc3cccc4ccccc34)c2O[C@@H]1CN(C)C(=O)Nc1ccc(C(F)(F)F)cc1	·	·	42	·	·
CN(C)S(=O)(=O)c1ccc(N2CCCC2)c(C(=O)Nc2nc3ccc(F)cc3s2)c1	63	–	–	–	–
SMILES	Glyco luc inh	PvdQ acylase	ERp5 block	PDI inh	Vif inh
Cc1[nH]c2ccccc2c1SCC(=O)NNC(=O)Nc1ccc(OC(F)(F)F)cc1	–	–	–	–	–
Cc1ccc(C)c(OCC(=O)Nc2ccc3c(c2)OCO3)c1	–	–	–	–	–
COC(=O)c1cn(C(=O)OC)c2ccccc12	–	–	·	–	–
CN(C)CCCN1C(=O)c2cc3ccccc3cc2C1=O	–	–	–	–	–
CN(C)S(=O)(=O)c1ccc(N2CCCC2)c(C(=O)Nc2ccccc2Br)c1	–	–	–	–	–
CCN1/C(=C2/SC(=S)N(NC(C)=O)C2=O)Sc2ccc(OC)cc21	–	–	–	–	71
Cc1sc(NC(=S)NC(=O)CCc2ccccc2)c(C(N)=O)c1C	–	–	–	–	125
CCOc1ccc(C2=Nn3c(nnc3-c3ccccc3OC)SC2)cc1	–	–	·	–	–
COc1ccc(/C=N/n2cncn2)cc1Cn1cc([N+](=O)[O-])cn1	–	·	–	–	–
COc1ccc(/C=N/Nc2ccc([N+](=O)[O-])cc2)cc1Cn1cc([N+](=O)[O-])cn1	–	–	·	–	98.3
COc1ccc(C=CC(=O)c2ccc(OC)c(OC)c2O)cc1OC	36.6	–	–	–	–
Cc1cc(Br)cn2c(Cc3ccccc3)c(-c3cccc(Cl)c3)nc12	·	·	–	·	·
COc1cccc(-c2cc(=O)c3cc(NC(=O)c4ccccc4)ccc3[nH]2)c1	–	–	–	–	193.7
O=C1C2C3C=CC(C4CC34)C2C(=O)N1/N=C/c1c[nH]c2ccccc12 (stereo not drawn)	–	–	–	–	90.5
CCNC(=S)N/N=C/c1sc(N2CCCCC2)nc1-c1cccs1	–	–	·	–	68.8
C[C@H]1CN([C@@H](C)CO)C(=O)c2cccc(NC(=O)Nc3ccc(C(F)(F)F)cc3)c2O[C@H]1CN(C)C(=O)Nc1cccc2ccccc12	·	·	–	·	·
Cc1ccc(S(=O)(=O)c2c(C)cc(C)nc2N2CCCC2)cc1	–	–	–	–	–
Cc1ccccc1NC(=O)Cc1nc(COC(=O)c2ccccn2)cs1	–	–	–	–	–
COCC(=O)Nc1ccc2c(c1)C(=O)N(C)C[C@@H](OC)[C@H](C)CN(C(=O)Nc1ccccc1F)[C@H](C)CO2	·	·	–	·	·
Cc1nn(CC(C)C)c(Cl)c1C(=O)N(c1ccc(Cl)cc1F)S(C)(=O)=O	26	–	–	–	–
Cc1ccccc1NC(=S)NC(=O)c1cncc(Br)c1	–	–	·	–	–
CCN(C(=O)CSc1nnc(-c2ccccc2Cl)n1C1CCCC1)C1CCS(=O)(=O)C1 (stereo not drawn)	–	–	·	–	–
Cc1cc(C)nc(N(C#N)Cc2ccc(Cl)cc2)n1	–	35.7	–	–	–
O=C(C[C@H]1C[C@@H]2c3cc(NC(=O)NC4CCCC4)ccc3O[C@@H]2[C@@H](CO)O1)NCc1ccc(Cl)cc1	·	·	98.2	·	·
CC1CCCC(NC(=O)COC(=O)Cc2cn3ccsc3n2)C1C (stereo not drawn)	–	–	–	–	–
CCOc1ccc(NC(=O)c2cnccn2)cc1	–	–	·	–	–
